# Compounds with a hit are over-represented: about 11% of the library has one in this group of screens.
# PNC inhibitor – High Content Assay for Compounds that inhibit the Assembly of the Perinucleolar Compartment | PC3M PTB-GFP, PNC prevalence imaging, 16 h; hits give low values | activity change (PNC), negative = inhibition, % at 10 µM | hit rate 3.1% among 140,000;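 active means readout at or below -70, meaning at least 70% loss of cells showing the perinucleolar compartment, a nuclear body marking cancer cells; inconclusive means readout between -30 and a set limit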;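 further: plate controls were DMSO wells for no effect and camptothecin positive control wells for full effect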
#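 Compounds are pinned in duplicate onto adhered PC3M cells stably expressing GFP-tagged PTB and incubated 16 h at 37 C. Cells are then fixed, nuclei stained with Hoechst, and PNC-positive cells counted.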
# ALDH1A1 inh – qHTS Assay for Inhibitors of Aldehyde Dehydrogenase 1 (ALDH1A1); Aldehyde dehydrogenase 1A1 (Homo sapiens), P00352; Purified ALDH1A1, NADH fluorescence, propionaldehyde substrate; Potency, µM (top dose mostly 75.3 µM), without a hit: at the highest dose activity, negative = inhibition, hits mostly inhibitors; hit rate 7.3% among 220,000;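 further: potency means the concentration at half of the fitted maximal effect; plate controls were no enzyme wells and a reference inhibitor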
# HPGD block – qHTS Assay for Inhibitors of HPGD (15-Hydroxyprostaglandin Dehydrogenase); 15-hydroxyprostaglandin dehydrogenase [NAD(+)] (Homo sapiens), P15428; purified HPGD, NADH fluorescence kinetic, PGE2 substrate; Potency, µM, inactives show at the highest dose activity change, negative = inhibition, usual class: inhibitors; hit rate 4.3% among 150,000; further: potency means the concentration at half of the fitted maximal effect
# Target sequence (P15428 whole entry, looked up): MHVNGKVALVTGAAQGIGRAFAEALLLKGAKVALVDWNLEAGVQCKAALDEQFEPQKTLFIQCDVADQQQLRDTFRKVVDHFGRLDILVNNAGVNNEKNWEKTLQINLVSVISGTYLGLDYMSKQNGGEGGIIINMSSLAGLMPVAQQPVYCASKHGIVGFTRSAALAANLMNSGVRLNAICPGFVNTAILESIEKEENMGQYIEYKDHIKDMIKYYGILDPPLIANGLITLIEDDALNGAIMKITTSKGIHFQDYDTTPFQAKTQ
#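 NADH formation kinetics: reaction with 30 uM PGE2 and 1 mM NAD+ (final), 20 nM enzyme, Tris-HCl pH 8 with Tween 20, after 15 min compound preincubation at room temperature. Fluorescence change, last versus first of five reads.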
# The depositor's hits bear a star; ? = inconclusive; nt = not tested or not shown; [ ] = another dose, or the depositor's remark. Unless noted, the call rests on the fitted dose curve; in most records, active means well fitted inhibition curve with a large enough effect (not every such curve was filed as active); inconclusive means small, poorly fitted or top-dose-only effect, or another doubt; inactive means no such curve, though single readings can be large or run the other way. Unless noted, on the % scale 0 is the no-effect control and ±100 the full control effect.
SMILES,PNC inhibitor,ALDH1A1 inh,HPGD block
COc1ccccc1OCCNC(=O)c1cccs1,53,14%,16µM*
CC(=O)OC1CCC2(C)C3CCC4(C)C(CC5CCCCC54C(C)=O)C3CC(=O)[C@@]2(O)C1 (some centres undefined),nt,-6%,-9%
O=C(CCN1C(=O)/C(=C/C=C/c2ccccc2)SC1=S)Nc1nc2ccccc2s1,65,-10%,-3%
CSc1nc(-c2ccco2)nn1C(=O)c1ccc(C)cc1,14,-7%,?
COC(=O)c1c(C(=O)OC)c(-c2cccc(Cl)c2)n2c1CS(=O)C2 (centres undefined),nt,-8%,nt
O=C(CSc1ccccc1)Nc1cc(S(=O)(=O)N2CCOCC2)ccc1N1CCOCC1,nt,1%,nt
CC(=O)NC(Cc1cccc(F)c1)C(=O)NC1CCN(C(=O)c2cccc(C)c2)CC1 (centres undefined),nt,4%,nt
CCOc1ccc(NC(=O)CC2SC(=O)N(c3ccccc3)C2=O)cc1 (centres undefined),nt,7.9µM*,nt
O=C(CSc1nccn1-c1ncc(C(F)(F)F)cc1Cl)c1ccc(Cl)cc1,15,-8%,-11%
CCN(CC)CC(=O)NN=C(c1ccccc1)c1ccccc1,?,?,-5%
Cc1cc(=O)cc(C)n1-c1ccc(O)cc1,nt,2%,nt
O=C(c1cc(-c2cccs2)on1)N1CCOCC1,-21,-3%,-23%
Cc1cc(NC(=O)CCN2C(=O)c3ccccc3C2=O)no1,-26,-14%,-10%
CCCCCC(=O)CC[C@@H]1[C@@H](C/C=C\CCCC(=O)O)[C@@H](O)C[C@H]1O,nt,-2%,-6%
COc1ccc(/C=N/NC(=O)c2ccc(=O)n(C)c2)cc1OC,nt,-7%,nt
Cc1ccc2nc(C3CCCN(C(=S)Nc4ccccc4C)C3)[nH]c2c1 (centres undefined),19,-9%,-13%
Cc1ccc2nc(C3CCN(S(=O)(=O)c4ccc5ccccc5c4)CC3)[nH]c2c1,1,?,-17%
Cc1cccc(C)c1NC(=O)CSc1nnc(-c2ccco2)c(-c2ccco2)n1,75,7.1µM*,28µM*
CCOc1nc(SCCOc2ccc(C)cc2)nc(N(C)C)n1,-16,-2%,-22%
O=C(/C=C/N1CCOCC1)c1cc2ccccc2o1,35,18µM*,-14%
CN(C)Cc1ccccc1-c1nc(NCc2ccccc2)c2ccccc2n1,nt,-8%,-3%
COCC(=O)N1CCC2(CC1)CN(Cc1ccc(C#N)cc1)C2,nt,4%,-8%
O=[N+]([O-])c1ccc(Sc2n[nH]c(-c3ccccc3)n2)nc1,8,-15%,8.9µM*
CC(=O)Nc1ccc(C(=O)Nc2nc(-c3cccnc3)cs2)cc1,nt,10µM*,nt
O=C(CNC(=O)c1ccc2ccccc2c1)OCC(=O)N1CCN(S(=O)(=O)c2ccc3ccccc3c2)CC1,44,-2%,-25%
SMILES,PNC inhibitor,ALDH1A1 inh,HPGD block
Cc1ccc(C(=O)NCC(C)(C)N2CCOCC2)s1,4,0%,2%
Fc1cc(F)c2nc(N3CCCC3)sc2c1,nt,2%,nt
CCN(/N=C/C=C/c1ccccc1)c1cc(=O)n(C)c(=O)[nH]1,?,1%,-26%
Cc1sc2nc(CSc3nc4ccccc4s3)[nH]c(=O)c2c1C,nt,7.9µM*,nt
OCCC1CN(Cc2cccn2-c2ncccn2)CCN1C1CCCC1 (centres undefined),nt,-9%,nt
COc1ccccc1N1CCN(C(=O)NC23CC4CC(CC(C4)C2)C3)CC1,nt,6%,nt
CCOC(=O)N/N=C(/c1ccccc1)C1CCCCC1,nt,6%,nt
CN(C)N1C(N)=C(C#N)C(c2cccnc2)C2=C1CCCC2=O (centres undefined),25,?,-9%
COc1ccc(N2CCN(C(=O)Cc3ccc(S(=O)(=O)N4CCOCC4)s3)CC2)cc1,nt,-8%,nt
CCC(C)C(=O)Nc1cccc(SC)c1 (centres undefined),nt,11%,nt
CCCNC(=O)CSc1nc(-c2cccs2)cc(C(F)(F)F)n1,-26,-13%,?
CS(=O)(=O)N(CCC#N)Cc1ccco1,nt,2%,nt
COc1cccc(-n2nnc3c(=O)n(CC(=O)N4CCC(Cc5ccccc5)CC4)cnc32)c1,10,2µM*,-25%
O=C(CCC1CCCC1)Nc1nnc(-c2ccc3c(c2)OCO3)s1,11,?,?
Cc1nnc(SCc2nc3sc(C(=O)O)c(C)c3c(=O)[nH]2)s1,nt,20µM*,nt
CCC(C(=O)NC(C)CCc1ccco1)n1nc(C)n2c(cc3occc32)c1=O (centres undefined),-100*,?,-2%
CCCS(=O)(=O)N1CCN(Cc2ccccc2[N+](=O)[O-])CC1,nt,8.9µM*,nt
CC1(C)Cc2c(sc3c2c(=N)n(Cc2ccco2)c(=O)n3CC(=O)Nc2ccc(Cl)cc2)CO1,8,20µM*,-21%
COc1ccc2c(C=O)cn(C)c2c1,nt,2.2µM*,nt
COC(=O)C1=C(C(=O)OC)[C@@H]2N(C)c3ccc(OC)cc3[C@@]23C[C@@H](C(=O)OC)N(S(=O)(=O)c2ccc(C#N)cc2)C3=N1,nt,4%[13.5 µM],1%
COc1ccc(NC(=O)COc2ccc(-c3nn(C)c(=O)c4ccccc34)cc2)cc1,nt,16%,nt
C=C(C)C(=O)OCC1CN2C(CCC(C)C2c2ccc(Br)cc2)C(=O)O1 (centres undefined),nt,0%[13.5 µM],nt
COCc1cc(Sc2ccc(Cl)cc2)nc(-c2ccccc2)n1,-24,6%,-8%
O=C(NNC(=S)Nc1ccccc1)c1cccs1,12,-11%,-7%
Oc1cccc(C(O)CNCc2ccc(OCc3ccc(Cl)cc3Cl)cc2)c1 (centres undefined),nt,5%,nt
SMILES,PNC inhibitor,ALDH1A1 inh,HPGD block
C=CCn1c(SCC(=O)c2cc(C)n(CCOC)c2C)nc2sc(C)c(C)c2c1=O,-20,25µM*,?
Cc1ccc(-c2cc3nc(C)cc(NCc4ccco4)n3n2)cc1,-104*,?,?
Cc1sc(N2C(=O)C3C4C=CC(C4)C3C2=O)c(C#N)c1C (centres undefined),?,?,-8%
CCCC(C)NCC(=O)Nc1ccccc1-c1ccccc1 (centres undefined),12,?,-7%
C#CCCCO/N=C1/[C@H]2O[C@@H]2[C@@H](O)[C@H]2[C@H]1CCn1c(=O)n(Cc3cc4c(cc3Cl)OCO4)c(=O)n12,nt,-2%[13.5 µM],nt
C=CCNC1=C(Cl)C(=O)N(c2ccccc2Cl)C1=O,18,25µM*,-17%
CCc1cc(OCCOCCN(C)C)ccc1Cl,74,-8%,-2%
O=S(=O)(c1cc(Cl)cc(Cl)c1)N1CCCC1c1nc2ccccc2s1 (centres undefined),-100*,-2%,-11%
